# Compound activity: PubChem, National Center for Advancing Translational Sciences (NCATS)
# pAkt inh = Akt phosphorylation inhibition; Neuro2A IGF-stimulated pAkt S473 HTRF, 20 min; stronger effect = lower value; activity change, % for hits at 50 µM; hit rate 0.32% among 360,000; in the data active = activity change below about -80%; inconclusive = mostly about -51% to -80%; also: % is scaled to controls: 0 for no effect and ±100 for the full control effect
#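 Single-point screen (50 µM final compound) in Neuro2A cells stimulated 20 min with 6 nM IGF at 37 deg C. After lysis, Ser473-phosphorylated Akt read by HTRF (ex 330 nm, em 615/665 nm) as the 665/615 ratio.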
# aSyn yeast inh = rescues yeast growth from alpha-synuclein toxicity | Yeast expressing alpha-synuclein, growth rescue, BacTiter-Glo, 24 h | hit rate 0.14% among 370,000 | Potency, µM (doses to about 46.1 µM), for the others: at the top dose growth rescue (activation), hits mostly activators | AID 652106; also: potency is read from the fitted curve at half-maximal effect; % of control where 0% means no effect; nearly all actives have a fitted effect of over 65% in size
#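 Rescue of yeast growth: cells expressing toxic alpha-synuclein, induced in galactose at OD600 0.02, incubated with compound 24 h at 30 C. ATP luminescence quantified growth; inhibitors of toxicity appear as activators.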
# CCT modulator = cytosolic chaperonin activity modulation; purified chaperonin ATPase assay, HTRF ADP detection, 30 min; activity change, % (concentration not given with the values), hits read low; hit rate 0.3% among 360,000; in the data active = activity change below about -30%; also: % is scaled to controls: 0 for no effect and ±100 for the full control effect
#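 First, chaperonin was dispensed at 40 nM or 20 nM final depending on batch activity. Next, compounds were pinned at 76 uM and ATP added at 10 uM. After 30 min at 37 °C, ADP detection reagents ran 30 min at ambient temperature.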
# Mito fusion yeast = mitochondrial division inhibition or fusion activation; S. cerevisiae fusion-defective mutant growth rescue, CellTiterGlo 48 h; Potency, µM (doses to about 46.1 µM), inactives show at the top dose growth rescue (activation), hits mostly activators; hit rate 0.23% among 320,000; AID 485298; also: potency is read from the fitted curve at half-maximal effect; % of control where 0% means no effect; nearly all actives have a fitted effect of over 45% in size
#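 Read-out: ATP-based luminescence (CellTiterGlo, 10 min ambient) reporting growth of fusion-defective ts yeast after 48 hours at 37C on glycerol/ethanol YPEG medium in the presence of compound.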
# Apoferritin bind = candidate novel general anesthetic via apoferritin binding; hit rate 0.074% among 350,000; Potency, µM (highest dose often 77.5 µM), for inactives: top-dose activity change, negative = displacement, hits mostly inhibitors; AID 485281; apoferritin/1-aminoanthracene competitive binding, fluorescence; also: potency is read from the fitted curve at half-maximal effect; % is scaled to controls: 0 for no effect and ±100 for the full control effect; nearly all actives have a fitted effect of over 20% in size
# Target sequence (P02791 2-175 limits assumed): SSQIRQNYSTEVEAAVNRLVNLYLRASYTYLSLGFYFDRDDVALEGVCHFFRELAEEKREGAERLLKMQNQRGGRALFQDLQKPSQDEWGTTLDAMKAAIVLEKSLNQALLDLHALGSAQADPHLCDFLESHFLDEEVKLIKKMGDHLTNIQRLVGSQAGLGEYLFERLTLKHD
#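 Steps: apoferritin (10 uM) was premixed with half-saturated 1-AMA in PBS, compounds were pin-transferred, plates stood 10 min at room temperature, fluorescence was read at 380/535 nm, and curves were fitted with a Hill equation.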
# TDP-43 yeast inh = inhibitors of TDP-43 toxicity in yeast; Potency, µM (top dose mostly 46.1 µM), for inactives: top-dose growth rescue (activation), hits mostly activators; hit rate 1.8% among 410,000; TDP-43 expressing yeast growth rescue, BacTiter-Glo, 24 h; also: potency is read from the fitted curve at half-maximal effect; % of control where 0% means no effect; nearly all actives have a fitted effect of over 50% in size
#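 Growth rescue of TDP-43-toxic yeast measured as ATP luminescence (BacTiter-Glo). Cells grown to mid-log in raffinose, induced in galactose at OD600=0.02, exposed to compound 24 hr at 30 deg C.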
# * hit, by the source's call; i = inactive; ? = inconclusive; / = no result shown; ! = not confirmed by another sample; [ ] = remark or other dose. Shown are actives, neighbours in structure and some others; about 2.5% of the full set was active somewhere. Unless noted, calls follow the shape of the dose curve; as a rule, active = well fitted curve in the direction sought with a large enough effect; inconclusive = small, poorly fitted or top-dose-only effect, or another doubt; inactive = no such curve, though single readings can be large; an effect the other way counts as inactive or inconclusive.
SMILES,pAkt inh,aSyn yeast inh,CCT modulator,Mito fusion yeast,Apoferritin bind,TDP-43 yeast inh
Cc1cc(NC(=S)NC(=O)C2CC2)ccc1Br,i,-37.0%,-2.9,1.6%,?,15.8µM*
Cc1ccc(C(=O)c2ccc(O)cc2)cc1C,i,-0.5%,-2.7,?,-8.5%,17.8µM*
O=C(c1ccco1)N1CCN(C(=O)c2ccc(-c3ccc(Cl)cc3)o2)CC1,i,-0.9%,-1.4,14.1%,/,22.4µM*
C=C[C@@]1(C)C[C@H](OC(=O)CSC(C)(C)CNC(=O)[C@@H](N)C(C)C)[C@@]2(C)C(C)CC[C@@]3(CCC(=O)[C@@H]32)[C@H](C)[C@H]1O (stereo partly drawn),/,0.1%,/,/,/,/
CN(C)/[N+]([O-])=N/Oc1ccc([N+](=O)[O-])cn1,/,-0.3%,/,/,/,/
O=C(N/N=C/c1ccc2c(c1)OCO2)C1COc2ccccc2O1 (stereo not drawn),i,-1.7%,-0.5,3.2%,?,-1.0%
CC(=O)N(c1ccc(Cl)cc1)C1SC(=O)N(c2ccccc2)C1=O (stereo not drawn),/,12.8%,/,/,/,/
CC(=O)Nc1cccc(-c2nc3ccc(NC(C)=O)cc3s2)c1,i,-5.9%,-1.7,-5.4%,-12.0%,-0.3%
Cc1cc(C)nc(NC(=O)/C=C/c2ccccc2Cl)c1,i,-18.6%,0.8,25.1µM*,-12.1%,12.6µM*
Cc1ccc(S(=O)(=O)N2CCCC2C(=O)Nc2nc3ccccc3s2)cc1 (stereo not drawn),i,11.5%,-0.6,17.1%,-8.9%,6.8%
Cc1sc2nc(-c3ccccn3)[nH]c(=O)c2c1-c1ccccc1,i,?,-1.0,2.9%,-12.3%,17.8µM*
Cc1ccccc1S(=O)(=O)Oc1ccc2ccc(O)cc2c1,i,-6.9%,0.5,2.5%,?,?
CC(C)(C)Cc1c(-c2ccc(Cl)cc2)nc2ccc(Br)cn12,i,0.3%,0.7,/,/,35.5µM*
O=S(=O)(c1ccc(Cl)c(Cl)c1)c1snnc1-c1ccccc1,i,-18.6%,-1.4,-5.3%,?,12.6µM*
O=C(O)Cc1ccc2sc(-c3ccccc3)nc2c1,i,-27.0%,-2.7,-2.2%,4.3%,3.16µM*
COc1ccc2c(Cl)c(C(=O)N/N=C/c3ccncc3)sc2c1,i,-3.2%,1.8,-1.3%,-11.5%,-4.4%
O=C1C=C(NC2=CC3OC(c4ccccc4)OCC3OC2=O)CCC1 (stereo not drawn),i,17.8µM*,-3.1,-1.2%,-8.3%,12.6µM*
O=C(O)Cn1c(O)c(C=Nc2ccccc2)sc1=S,-106.8%*!,0.4%,-2.5,-3.6%,5.6%,0.0%
c1cc(SC2CCCCC2)cc(-c2nc3cnccn3c2NC2CCCCC2)c1,i,-30.4%,0.6,/,/,22.4µM*
C/C=C/c1ccc(OCCCNC)c(OC)c1,-118.9%*,7.0%,-11.8,0.4%,-18.7%,11.6%
CNC(=O)c1cc(-c2cccs2)on1,/,-0.1%,/,/,/,/
Cc1ccc(S(=O)(=O)N2CCN(c3nc(-c4cccs4)nc4c3ncn4COC(=O)C(C)(C)C)CC2)cc1,/,-8.2%,/,/,/,/
O=C(c1ccccc1)c1ccc(N2CCN(C(=O)c3ccc(F)cc3F)CC2)c(F)c1,i,6.0%,0.8,/,/,22.4µM*
S=C(Nc1ccc(Cl)c(Cl)c1)N1CCCC1,i,-6.4%,-2.7,-12.4%,-1.8%,3.16µM*
CCc1ccccc1NC(=O)C1C(c2ccccc2)C1(Cl)Cl (stereo not drawn),-106.6%*,-11.2%,0.5,-0.2%,4.9%,25.4%
SMILES,pAkt inh,aSyn yeast inh,CCT modulator,Mito fusion yeast,Apoferritin bind,TDP-43 yeast inh
Cc1nn(CC(=O)N2CCc3ccccc3C2)c(C)c1Cl,/,0.0%,-79.9*,1.8%,-12.4%,0.4%
Cn1ncc(S(=O)(=O)Cc2ccccc2)c(Br)c1=O,/,?,/,-91.8%,/,/
COc1ccc(CNC(=O)C[C@H]2C[C@H](C(=O)N(C(C)C)C(C)C)[C@@]3(C)c4[nH]c5ccc(Cl)cc5c4CCN3C2=O)cc1OC,i,12.7%,-2.3,/,/,12.6µM*
N#Cc1c(-c2ccccc2)nc2n(c1=O)CCS2,i,12.5%,-1.0,12.9%,-10.1%,35.5µM*
CC(C)N(C(=O)[C@H]1C[C@H](CC(=O)NCC23CC4CC(CC(C4)C2)C3)C(=O)N2CCc3c([nH]c4cc(-c5ccco5)ccc34)[C@]12C)C(C)C,i,-10.4%,0.7,/,/,1.3%
Cc1ccc(-c2nc3ccc(Br)cn3c2Cc2cccc(Cl)c2)cc1,i,11.9%,-1.2,/,/,28.2µM*
CNC(=O)c1ccsc1NC(=O)c1ccc2c(c1)CCCC2,i,-19.5%,-1.9,5.62µM*,-10.5%,19.1%
COc1cc2c(cc1OC)C(COc1ccc(F)cc1)N(C(=O)Cc1ccc(F)cc1)CC2 (stereo not drawn),/,/,/,/,46.9%,/
O=C(c1ccc(N2CCN(C(=O)c3ccccc3Br)CC2)cc1)c1cccc(F)c1,i,19.4%,-0.6,1.4%,-3.0%,14.1µM*
CCOC(=O)Cn1nc(N2CCN(c3ccc(F)cc3)CC2)ccc1=O,/,/,/,/,-6.0%,25.5%
CCOc1ccccc1NC(=O)c1cnn2c(C(F)F)cc(-c3ccccc3)nc12,/,/,/,/,-5.8%,15.5%
CC(C)C[C@H](NC(=O)CNC(=O)[C@H](CCC(N)=O)NC(=O)[C@H](CC(C)C)NC(=O)[C@H](CC(C)C)NC(=O)[C@H](CCCNC(=N)N)NC(=O)[C@H](CCC(N)=O)NC(=O)[C@H](CC(C)C)NC(=O)[C@H](CCCNC(=N)N)NC(=O)[C@H](C)NC(=O)CNC(=O)[C@H](CCC(=O)O)NC(=O)[C@H](CCCNC(=N)N)NC(=O)[C@H](CC(C)C)NC(=O)[C@H](CCCNC(=N)N)NC(=O)[C@H](CO)NC(=O)[C@H](CC(C)C)NC(=O)[C@H](CCC(=O)O)NC(=O)[C@H](CO)NC(=O)[C@@H](NC(=O)[C@H](Cc1ccccc1)NC(=O)[C@@H](NC(=O)CNC(=O)[C@H](CC(=O)O)NC(=O)[C@H](CO)NC(=O)[C@@H](N)Cc1cnc[nH]1)[C@@H](C)O)[C@@H](C)O)C(=O)N[C@H](C(N)=O)C(C)C,/,/,/,/,-2.5%,/
O=C(Nc1ccccc1)c1ccc(Br)o1,i,2.7%,-2.6,-6.1%,-12.8%[163 µM],?
Cc1nnc(Sc2cc(NCCO)c([N+](=O)[O-])c3nonc23)s1,i,7.1%,-57.6*,-1.7%,-14.7%,-12.6%
O=S(=O)(c1ccccc1Br)N1CCN(c2nc(-c3ccccc3)nc3ccccc23)CC1,/,-1.8%,/,/,/,/
Clc1nc(NCc2ccco2)c2[nH]cnc2n1,/,-3.3%,/,/,/,/
COc1cccc(C(C)(O)c2nc(-c3ccccc3C)cs2)c1 (stereo not drawn),i,1.6%,1.3,/,/,15.0%
Cc1ccc2c(c1)C1(C=CC(=O)C=C1)CC(=O)N2C,/,/,/,/,-23.0%,/
O=S(=O)(Nc1ccc2c(c1)CCC2)c1cccs1,i,18.0%,-3.5,3.0%,11.2µM*,?
Cc1nc(-c2cccc(F)c2)sc1CCNC(=O)C(=O)Nc1ccc2c(c1)OCO2,/,/,/,/,-0.9%,8.1%
COc1ccccc1Cn1c(C)c(C(=O)NCc2ccc3c(c2)OCCO3)sc1=O,i,0.3%,-1.6,/,/,0.0%
